Our source for the growth inhibition values is PubChem BioAssay (NCI).

About 79,000 compounds went through this panel and 15% of them were active in at least one assay; those are over-represented in the sample as a whole. Unmarked numbers belong to inactive results. The source made the active and inactive calls. Cut-off read from the data, not from the text of the source: active = growth inhibition above about 70%; inactive = the rest.

Assay [1] is described as follows: NCI Yeast Anticancer Drug Screen. Data for the rad50 strain (AID 155).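 Note: 0% = growth of vehicle-only cultures of the same strain.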 To be noted: S. cerevisiae rad50 strain growth inhibition; at 50.0 µM; hits give high values. Put shortly: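 Readout: growth inhibition relative to vehicle-treated cultures. Compound exposure was carried out in a genetically defined yeast strain deficient in DNA damage repair.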
The nature of assay [2]: NCI Yeast Anticancer Drug Screen. Data for the mec2-1 strain (AID 157). To be noted: S. cerevisiae mec2-1 strain, at 50.0 µM, hits give high values. Put shortly:
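mec2-1 yeast strain, carrying an alteration in DNA damage repair or cell cycle control, was exposed to compounds; growth inhibition was measured relative to vehicle-treated controls.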

Assay [3] is described as follows: NCI Yeast Anticancer Drug Screen. Data for the sgs1 mgt1 strain (AID 161).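 Note: 0% = growth of cultures given vehicle only.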 To be noted: S. cerevisiae sgs1 mgt1 strain, at 50.0 µM, hits give high values. The gist of the method: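 Growth of a repair-deficient yeast mutant was monitored after compound treatment and expressed as inhibition relative to vehicle-treated cultures.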
Assay [4] is described as follows: NCI Yeast Anticancer Drug Screen. Data for the cln2 rad14 strain (AID 165).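 Note: 0% = growth equal to vehicle treated cultures.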 To be noted: S. cerevisiae cln2 rad14 strain, at 50.0 µM, hits give high values. The gist of the method: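 Yeast carrying cln2 and rad14 alterations (cell cycle control and DNA damage repair) were exposed to compounds. Growth inhibition was measured against vehicle-treated controls.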
Assay [5] can be described thus: NCI Yeast Anticancer Drug Screen. Data for the bub3 strain (AID 167). To be noted: S. cerevisiae bub3 mutant strain, at 50.0 µM, hits give high values. The gist of the method:
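Readout: yeast growth inhibition, expressed relative to vehicle-only wells. The test organism is a mutant strain from a panel with lesions in DNA repair or checkpoint genes.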

Assay [6] in a line: NCI Yeast Anticancer Drug Screen. Data for the mlh1 rad18 strain (AID 175). To be noted: S. cerevisiae mlh1 rad18 strain growth inhibition; at 50.0 µM; hits give high values. The gist of the method: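 Growth inhibition of the yeast strain was measured after compound exposure and expressed relative to vehicle-treated controls. The strain carries defined defects in DNA damage repair.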

`CCOC(=O)C12CC(COc3ccc([N+](=O)[O-])cc3)ON1OC(COc1ccc([N+](=O)[O-])cc1)C2` (stereo unspecified): the growth inhibition in assay [1] is 23.9%; in assay [2] it was 7.8%; in assay [3], 17.2%; in assay [4], 2.4%; in assay [5], -3.85%; in assay [6], 28.1%.
On to `Cc1cccc(C(C)C)c1NC(=O)C(=O)C(C#N)c1ccc(CC#N)cc1` (stereo unspecified), for which the growth inhibition is -27.9% in assay [1]; 2.4% in assay [2]; 17.9% in assay [3]; -40% in assay [4]; 1.55% in assay [5]; 14.2% in assay [6].
Consider `COc1cccc(C=Nc2ccc(N(C)C)cc2)c1O.COc1cccc(C=Nc2ccc(N(C)C)cc2)c1O.[Co]`, for which the growth inhibition in assay [1] was 31.4%; in assay [2], 5.55%; in assay [3], 14.6%; in assay [4], 2.9%; in assay [5], 8.25%; in assay [6], -2.3%.
As for `CC/C(=N/NC(=O)c1ccccc1)c1ccccc1`, the growth inhibition was -18.9% in assay [1]; 9.5% in assay [2]; 8.7% in assay [3]; -19.4% in assay [4]; 8.5% in assay [5]; -17.7% in assay [6].
With `[Cl][Pt+2][Cl].[NH-]C1CCCC1[NH-]` (stereo unspecified), the growth inhibition is 13.8% in assay [1]; 9% in assay [2]; 20.9% in assay [3]; 3.8% in assay [4]; 21.9% in assay [5]; 36.8% in assay [6].
As to `O=C(CCc1ccccc1)n1cccc1CO`, the growth inhibition in assay [1] was -10.1%; in assay [2], -21.1%; in assay [3], -6.85%; in assay [4], 17.9%; in assay [5], 16.2%; in assay [6] it was 1.35%.
In the case of `COC(=O)c1cc(C(=O)OC)c(C/C(=N/Nc2ccc([N+](=O)[O-])cc2[N+](=O)[O-])C(=O)Nc2cccc(C(F)(F)F)c2)nc1C/C(=N/Nc1ccc([N+](=O)[O-])cc1[N+](=O)[O-])C(=O)Nc1cccc(C(F)(F)F)c1`, the growth inhibition in assay [1] was 57%; in assay [2], -5.95%; in assay [3], 1.15%; in assay [4], 25.4%; in assay [5], 37.9%; in assay [6], 59.8%.
For the compound `COc1cc(C(=O)C/C(CCCC(=O)Nc2ccccc2[N+](=O)[O-])=N/NC(=O)c2cc3ccccc3cc2O)ccc1O`, the growth inhibition in assay [1] was 12.9%; in assay [2] it was 28.1%; in assay [3] it was -9.75%; in assay [4], 23.3%; in assay [5] it was 1.4%; in assay [6], 7.85%.
As for `CCn1c2ccccc2c2ccc(N=Nc3ccccc3)cc21`, the growth inhibition was 36.8% in assay [1]; 12.6% in assay [2]; 19.2% in assay [3]; -1.75% in assay [4]; 22.8% in assay [5]; 17.8% in assay [6].
As for `Cc1cc2c(c([N+](=O)[O-])c1C)C(=O)C(Br)=C(Br)C2=O`, the growth inhibition in assay [1] is 15.7%; in assay [2], 10.4%; in assay [3], 21.5%; in assay [4], 34.7%; in assay [5], 5.9%; in assay [6] it was 36.2%.
For `O=C1c2ccccc2C2(Br)C(=O)c3ccccc3C12Br` (stereo unspecified), the growth inhibition in assay [1] was 98.6% (active); in assay [2] it was 99% (active); in assay [3] it was 98.8% (active); in assay [4], 98.5% (active); in assay [5], 98.5% (active); in assay [6] it was 98.9% (active).
Take `O=c1nc2sc3ccccc3c(=O)n2[nH]1`: the growth inhibition in assay [1] was -39.6%; in assay [2] it was -42%; in assay [3], -2.85%; in assay [4], 6.85%; in assay [5], -12.2%; in assay [6], -28.8%.
For `BrC=C1c2ccccc2-c2ccccc21`, the growth inhibition in assay [1] is 5.45%; in assay [2], -7.35%; in assay [3], 3.9%; in assay [4], 22.6%; in assay [5] it was 2.35%; in assay [6], 4.55%.
On to `CCOC(=O)c1sc(Nc2cc(Cl)ccc2Cl)nc1C`, for which the growth inhibition in assay [1] is -6.2%; in assay [2] it was -19.6%; in assay [3], -9.2%; in assay [4] it was -2%; in assay [5], -8.3%; in assay [6] it was -15.1%.
In the case of `CC(=O)N=C1N(/C=C2\C(=O)Oc3ccccc3C2=O)C(=O)/C(=C/c2ccc(NC(C)=O)cc2)N1C`, the growth inhibition in assay [1] is -32.8%; in assay [2] it was -26.3%; in assay [3] it was 34.2%; in assay [4] it was 7.7%; in assay [5] it was -31.1%; in assay [6], -12.3%.
In the case of `C/C(CC(=O)Nc1ccccn1)=N\c1ccccn1`, the growth inhibition in assay [1] was 14.2%; in assay [2], -16.5%; in assay [3] it was -6.6%; in assay [4], -0.35%; in assay [5], 1.95%; in assay [6] it was 9.95%.
For the compound `O=C(N/N=C\c1ccccn1)Nc1ccc(N=Nc2ccccc2)cc1`, the growth inhibition was 6.55% in assay [1]; -9.85% in assay [2]; -1.65% in assay [3]; -3.9% in assay [4]; 5.75% in assay [5]; 4.9% in assay [6].
As for `CCCCc1ccc(O)c(CN(CC)CC)c1`, the growth inhibition in assay [1] is 10.8%; in assay [2], -8.2%; in assay [3] it was -11.6%; in assay [4], -23.6%; in assay [5], -6.8%; in assay [6], -2.9%.
Consider `CCOc1ccc(-c2nc(-c3oc4ccccc4c(=O)c3OC(C)=O)cs2)cc1`, for which the growth inhibition was -5.25% in assay [1]; 1% in assay [2]; 1.85% in assay [3]; -2.85% in assay [4]; -5.9% in assay [5]; 9.4% in assay [6].
Take `O=c1c(-c2ccccc2)c2oc(c1-c1ccccc1)CSCc1cccc(c1)CSC2`: the growth inhibition in assay [1] is 15%; in assay [2], -0.1%; in assay [3] it was -3.55%; in assay [4], -28.9%; in assay [5], -20.6%; in assay [6], 7.8%.
As to `CCCCC(N)CSSCC(N)CCCC` (stereo unspecified), the growth inhibition in assay [1] was -20.8%; in assay [2] it was -44%; in assay [3], -23.3%; in assay [4], -20.1%; in assay [5], -50.6%; in assay [6] it was -35.6%.
As to `O=C1c2ccccc2S(=O)(=O)c2cc(-c3nn[nH]n3)ccc21`, the growth inhibition was -2.6% in assay [1]; -29.8% in assay [2]; -22.8% in assay [3]; 0.6% in assay [4]; -13.7% in assay [5]; -48% in assay [6].
In the case of `COC(=O)C(=O)C(C(=O)C1=NS(=O)(=O)c2cc(S(N)(=O)=O)c(Cl)cc2N1)c1nc2ccc(C(=O)c3ccccc3)cc2[nH]c1=O` (stereo unspecified), the growth inhibition was -9.7% in assay [1]; -18.1% in assay [2]; -18% in assay [3]; 6% in assay [4]; -19.9% in assay [5]; -19.2% in assay [6].
For the compound `NC(=O)CS(=O)Cc1cccc(Br)c1` (stereo unspecified), the growth inhibition was -13.9% in assay [1]; -11.2% in assay [2]; -17.6% in assay [3]; 7.35% in assay [4]; -1.5% in assay [5]; 6.5% in assay [6].
As to `N/N=C(/CC(O)(C(F)(F)F)C(F)(F)F)c1ccccc1`, the growth inhibition in assay [1] is -10.8%; in assay [2] it was -24.9%; in assay [3], -13.9%; in assay [4], -3.7%; in assay [5], 3%; in assay [6] it was 2.65%.
As for `COc1cc2c(cc1OC)C(c1ccccc1)ON(C)CC2` (stereo unspecified), the growth inhibition in assay [1] is -4.15%; in assay [2], -1.7%; in assay [3] it was -3.35%; in assay [4] it was -13.4%; in assay [5] it was 1.45%; in assay [6], 1.35%.
As to `CN(Cc1c(O)ccc2ccccc12)Cc1c[nH]c2ccccc12`, the growth inhibition in assay [1] was 20.4%; in assay [2], -13.8%; in assay [3], 0.5%; in assay [4], -46.5%; in assay [5], 6.9%; in assay [6], 13.4%.
For the compound `O=C(NO)c1ccccc1O`, the growth inhibition was 27.2% in assay [1]; 21% in assay [2]; -14.8% in assay [3]; 4.2% in assay [4]; 8% in assay [5]; 17.8% in assay [6].
With `O=C(NC(=O)c1ccccc1O)c1ccccc1`, the growth inhibition in assay [1] was -4.6%; in assay [2], 5.45%; in assay [3], -15.4%; in assay [4] it was -0.35%; in assay [5], -19.5%; in assay [6], -11.2%.
With `COc1cc(OC)c(NC(=O)C(Cl)(Cl)Cl)cc1Cl`, the growth inhibition in assay [1] is 4%; in assay [2], 42%; in assay [3] it was 5.9%; in assay [4] it was -17.4%; in assay [5], 30.9%; in assay [6], 27.4%.
Consider `O=C1c2cccc3cccc(c23)C(=O)N1CCCN(CCO)CCO`, for which the growth inhibition is -1.25% in assay [1]; 4.25% in assay [2]; -4.35% in assay [3]; 7.95% in assay [4]; -7.6% in assay [5]; 14.2% in assay [6].
With `COc1ccc(-c2c(C#N)c(N)n(C3OCC(O)C(O)C3O)c(=S)c2C#N)cc1` (stereo unspecified), the growth inhibition in assay [1] is -33.6%; in assay [2], -6.5%; in assay [3], -15.3%; in assay [4], -37.8%; in assay [5], -1.9%; in assay [6], 3.4%.
`Cc1[nH]c(=O)[nH]c1C(=O)c1ccc(-n2ccnc2)cc1`: the growth inhibition is -1.45% in assay [1]; -9.75% in assay [2]; 16.1% in assay [3]; 16.2% in assay [4]; 5.25% in assay [5]; -9.15% in assay [6].
For `C=COC(=O)C(Cc1ccccc1)NC(=O)OCc1ccccc1` (stereo unspecified), the growth inhibition was -5.2% in assay [1]; 10.8% in assay [2]; -23.2% in assay [3]; 10.6% in assay [4]; -7.65% in assay [5]; 6.9% in assay [6].
In the case of `CCC(=O)Nc1ccc(F)cc1`, the growth inhibition is -4.65% in assay [1]; 1.45% in assay [2]; -0.45% in assay [3]; -27.4% in assay [4]; -10.9% in assay [5]; 4.3% in assay [6].
With `Nc1nc(N)c2c(n1)NCN(OCCOc1ccc(Cl)cc1Cl)C2`, the growth inhibition was 1.1% in assay [1]; 3% in assay [2]; 9.15% in assay [3]; -26.8% in assay [4]; -14.8% in assay [5]; 9.8% in assay [6].
